This is one part of a sample in which hits are shown more often than they occur.
TTR transcr act – increases transthyretin transcription; SH-SY5Y TTR promoter Gaussia luciferase, luminescence; 100% = recombinant luciferase protein wells; activation, % at 16.7 µM; actives 1.3% (n = 92,000); AID 1117267;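 active means activation above the mean of all tested compounds plus 3 SD, cut at about 9.5% in these data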;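 further: cells exposed to compounds for one day before reading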
HuH7 TTR inh – HuH7 TTR transcription inhibition, counter-screen. shares compounds with TTR transcr act. HuH7 TTR promoter-Gaussia luciferase reporter, luminescence. inhibition, % at 16.7 µM. actives 4% (n = 1,100). AID 1117279;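 active means average inhibition above the solvent-only control wells' mean plus 3 SD, cut at about 15% in these data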;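 further: inhibitors lower well luminescence so higher value means more inhibition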
TTR up confirm – human TTR transcription activation, confirmation. 1,100 tested, under 10 active. SHSY5Y TTR promoter Gaussia luciferase, luminescence; 100% = purified Lucia enzyme wells, no cells. activation, % at 16.7 µM. shares compounds with TTR transcr act. AID 1117280;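 active means mean activation above a set limit taken from the earlier primary screen, cut at about 11% in these data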
Each line names hits and unclear results; the compound was inactive in the other large screens (follow-up assays come after a bar, where shown).

CCCC1CCC2(CC1)CCC2OC(=S)NCc1ccc(Cl)cc1 (stereo not given)	none
CC(C)(C)CCNc1nc(-c2ccccn2)nnc1-c1ccccc1	none
O=C(CN1C(=O)S/C(=C\c2ccccn2)C1=O)Nc1ccc(F)cc1	none
O=C(Cc1cc(=O)[nH][nH]1)N/N=C/c1ccccc1Cl	none
Cc1cc(NC(=O)Nc2cccc(F)c2)n(-c2ccccc2)n1	none
O=c1[nH]nc(Cc2ccc(Cl)cc2Cl)c2ccccc12	none
CCCC/C=C1/[C@@H](C(C)C)N(Cc2ccc3c(c2)OCO3)C2=N[C@H](c3ccccc3)CC(=O)N21	none
Clc1ccc2c(c1)c1ccccc1n2CN1CCOCC1	TTR transcr act 22 | HuH7 TTR inh inactive | TTR up confirm inactive
O=C(NCc1cccs1)O[C@H]1CC[C@@]23CCCN2C(=O)CCC[C@H]3C1	none
CC(C)Cn1c(=O)cc(N2CCN(c3cccc(C(F)(F)F)c3)CC2)[nH]c1=O	none
COCCCNC(=O)c1ccc(Cn2c(=O)c3ccccc3n(Cc3ccc(Br)cc3)c2=O)cc1	none
COC(=O)[C@]12C[C@H](CC(=O)NCc3ccc(OC)c(OC)c3)C(=O)N(Cc3ccc4c(c3)OCO4)C1=C[C@H](C(C)C)O[C@@H]2C1CC1	none
CNC12CCc3cc(OC)c(OC)c(c31)-c1cc3c(cc1C2)OCO3 (stereo not given)	none
O=c1ccn(C2CC(O)C(COC(c3ccccc3)(c3ccccc3)c3ccccc3)O2)c(=O)[nH]1 (stereo not given)	none
C[C@H]1CN=C(N(C)C)N1CCC1CCCC1	none
O=C1C(=O)N(Cc2ccc(-c3ccccc3)cc2)c2ccc(OC(F)(F)F)cc21	none
CC1CCC(=O)N(CCOc2ccccc2)CC1 (stereo not given)	none
C/C(=N\Nc1cc(C)nc(-c2ccccc2)n1)c1cccc([N+](=O)[O-])c1	none
Cn1cc(CCNC(=O)CC2C(=O)NCCN2Cc2cccc(Oc3ccccc3)c2)cn1 (stereo not given)	none
CCC(=O)N(c1nnc(SCC(=O)NN2C(=O)NC3(CCC(C)CC3)C2=O)s1)C1CC1 (stereo not given)	none
C[C@@H]1C(=O)O[C@@H]2CC34[C@H]5C[C@@H](C(C)(C)C)C36[C@H](OC(=O)[C@@H]6O)OC4(C(=O)O5)[C@@]12O (stereo not given in full)	TTR transcr act 23 | HuH7 TTR inh inactive | TTR up confirm inactive
COc1ccc2c(c1)/C(=N/OC(=O)c1cccs1)CCC2	none
Cc1ccc(C(=O)CCC(=O)NN2C(=O)NC3(CCCCC3)C2=O)cc1	none
CS(=O)(=O)c1ccccc1C(=O)N(CCc1ccccc1)Cc1ccccc1	none
COc1ccc(CN2C(=O)[C@@](O)(c3cccn3C)c3cc(F)ccc32)cc1	none
CC(=O)c1sc(-c2ccccc2)cc1NS(=O)(=O)c1ccccc1	none
O=C(Nc1c(C(=O)N2CCCCC2)cnn1-c1ccccc1)c1ccccc1	none
O=C(OCc1cn(Cc2cccc(F)c2)nn1)N1CCCCC1	none
CC1C(=O)N(Cc2cn(CCC3OCCO3)nn2)CCS(=O)(=O)N1Cc1ccc(-c2ccc(F)cc2)cc1 (stereo not given)	none
COc1cc(/C=C(\C#N)C(=O)Nc2ccccn2)ccc1O	none
O=C(NCc1ccc(C(F)(F)F)cc1)O[C@H]1CC[C@@]23CCCN2C(=O)CCC[C@H]3C1	none
CC(C)n1nnnc1C1(C)CSCC(=O)N1Cc1cccc(F)c1 (stereo not given)	none
CN1CCN(C(=O)c2ccc(Cl)c(S(=O)(=O)N3CCCCC3)c2)CC1	none
CC(=O)Nc1cccc(C(=O)N(CCc2ccccc2)Cc2ccccc2)c1	none
COc1ccc(S(=O)(=O)NCC(=O)N(CC(=O)NCc2ccco2)Cc2ccccc2)cc1	none
CCOc1ccccc1NC(=O)Cc1coc2cc(C)ccc12	TTR transcr act 14 | HuH7 TTR inh inactive | TTR up confirm inactive
CN(CC(=O)N1CCCCCC1)S(=O)(=O)c1ccc(Br)cc1	TTR transcr act 20 | HuH7 TTR inh inactive | TTR up confirm inactive
COc1ccc2c3c([nH]c2c1)C1=NCC[C@]12c1ccccc1N=CN2CC3	none
COc1c(O)cccc1[C@@H](O)C1CCN(CCc2ccc(F)cc2)CC1	TTR transcr act 70 | HuH7 TTR inh inactive | TTR up confirm inactive
CCOc1cc2[nH]c(=S)n(CCCCC(=O)NCc3ccco3)c(=O)c2cc1OCC	none
O=C(COC(=O)COc1ccccc1)Nc1ccc2c(c1)OCCO2	none
CCCCCn1nnnc1C1(C)CCCCC(=O)N1Cc1ccco1 (stereo not given)	none
Cn1nc2c(c1C(=O)N1CCCC(C(=O)c3cc(F)ccc3F)C1)CCCC2 (stereo not given)	TTR transcr act 12 | HuH7 TTR inh inactive | TTR up confirm inactive
COc1ccc2[nH]c3c(Cl)ncnc3c2c1	TTR transcr act 16 | HuH7 TTR inh 19 | TTR up confirm inactive
NC(=O)C1CCN(c2nc(-c3ccc4c(c3)CCO4)cs2)CC1	none
CCC(=O)OCCCN1CCC2(CCCCC2)C1=O	none
COc1ccc(C(OC(=O)c2ccco2)C(=O)NC(C)(C)C)cc1 (stereo not given)	TTR transcr act 26 | HuH7 TTR inh inactive | TTR up confirm inactive
C[C@H]1CCC(=O)N([C@H](COc2ccccc2)Cc2ccccc2)CC1	TTR transcr act 14 | HuH7 TTR inh inactive | TTR up confirm inactive
O=C1CN(S(=O)(=O)c2cccc(Br)c2)CCN1	TTR transcr act 13.9 | HuH7 TTR inh inactive | TTR up confirm inactive
COc1ccc2c(c1)N[C@@](CCNC=O)(c1[nH]c3ccccc3c1CCNC=O)C2=O	none
CN(C(=O)COc1ccccc1)c1nc(-c2ccc(F)cc2)cs1	none
CC(c1ccccc1)N1CC[C@H]2C=CC[C@@H](C(=O)Nc3cccc(Cl)c3)[C@H]2C1=O (stereo not given in full)	none
Cc1ccccc1Cn1ccc2ccc(-c3ccc4ccn(Cc5ccccc5)c4c3)cc21	none
CC(C)c1ccc(OCC(=O)Nc2ccncc2)cc1	none
COC(=O)CN(C#N)c1nc(N(C)C)nc(N(C)C)n1	TTR transcr act 13.3 | HuH7 TTR inh inactive | TTR up confirm inactive
Cn1cc(CNCc2ccc(-n3cccn3)cc2)c(-c2ccccc2F)n1	none
CC(=O)Nc1sc2c(c1-c1nc3ccccc3s1)CCN(C(C)=O)C2	none
CCOC(=O)[C@@]12CCC3=C1N(CCC3)C(=O)[C@H](CC(=O)NCCCN1CCCC1=O)C2	none
COc1ccc(C(F)(F)F)cc1NC(=O)C(OC(=O)CNC(=O)c1ccccc1)c1ccccc1 (stereo not given)	none
COC(=O)[C@]12C[C@H](CC(=O)NCCCCc3ccccc3)C(=O)N(CCc3ccc(OC)c(OC)c3)C1=C[C@H](C(C)C)O[C@@H]2C1CC1	none
COc1ccc(-c2nc(SCC(=O)NC3CCCC3)c(-c3ccc(OC)cc3)[nH]2)cc1	none
CCOc1ccc(OCC)c(NC(=O)C2CCCN(c3ncccn3)C2)c1 (stereo not given)	none
O=C(CSc1nnc(CNC(=O)c2c(F)cccc2F)o1)Nc1ccc2c(c1)OCO2	none
CC(C)C(=O)Nc1cccc(-c2nc3ccccc3o2)c1	none
COc1cccc(Cn2cc(COC(=O)NCCc3c[nH]c4ccccc34)nn2)c1	none
CCC1(CC)C(=O)N=C2c3ccccc3C(=O)N21	TTR transcr act 48 | HuH7 TTR inh inactive | TTR up confirm inactive
COC(=O)c1cccc(Cn2ccc3ccc(-c4ccc5ccn(C(=O)C6CCC6)c5c4)cc32)c1	none
